Consider 40 molecules from PubChem BioAssay AID853 (Columbia University Molecular Screening Center, 2007).

About 200 (0.43%) of roughly 47,000 compounds were called active. Not shown: some 1% with an inconclusive outcome.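 How the source made its calls: active means inhibition of aggregate fluorescence above about 70%, also judged a hit by eye on the cell image (limit read from the data, passing the limit was not always enough); inconclusive means no rule stated for this call; inactive means not judged a hit on image review.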 Shown is part of a subset that was picked to be rich in actives.

The assay is described as follows: removal of polyQ htt aggregates in HeLa – imaging, HeLa Exon1htt(103Q)mCFP, confocal imaging, primary screen (AID 853).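 Further: cells exposed to compound for three days before fixation.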 To be noted: aggregate imaging, at 1.5 µM; fraction fluorescence in grains: measured here: aggregate grain fluorescence fraction, stronger effect = lower value; inhibition: stronger effect = higher value, zero = plate's median compound well.
For `COc1ccc(Cl)cc1C(=O)NCC#N`, the fraction fluorescence in grains was 28.6 and the inhibition is 27.9% (inactive).
In the same order, the values of `Cc1ccc(-n2nc3c(c2NC(=O)CCC2CCCCC2)CS(=O)C3)cc1` (stereo not given) are 38.7 and 17.6% (inactive).
In the same order, the values of `O=C(NCCCNCc1ccccc1)c1ccc(/C=N/O)nc1` are 39.1 and 3.6% (inactive).
For the molecule `Cc1ccc(-n2c(=O)cc(N3CCN(Cc4ccccc4)CC3)[nH]c2=O)cc1`, the fraction fluorescence in grains stood at 52 and the inhibition was -7.6% (inactive).
Taken in the same sequence, the figures for `CC1(C)CCc2nc(SCc3ccccc3)c(C#N)cc2C1` were 21.6 and -20.9% (inactive).
Taken in the same sequence, the figures for `CCC(c1nnnn1Cc1ccccc1)N(Cc1cc2cc(OC)ccc2[nH]c1=O)CC1CCCO1` (stereo not given) were 3.01 and 83.8% (active).
`O=C(c1ccc2c(c1)OCO2)N1CCOCC1`: the fraction fluorescence in grains turned out to be 22 and the inhibition is -3.2% (inactive).
Taken in the same sequence, the figures for `O=C(NC1CCc2ccccc21)C12CN(Cc3ccccc3)CC1C(c1cccc([N+](=O)[O-])c1)=NO2` (stereo not given) were 39 and -1.5% (inactive).
As to `Cn1c(SCC(=O)N2CCOCC2)nnc1-c1ccc(NC(=O)c2ccccc2F)cc1`, the fraction fluorescence in grains came to 22.6 and the inhibition was -25.1% (inactive).
Consider `c1ccc(Nc2n[nH]nc2-c2ccccc2)cc1`, for which the fraction fluorescence in grains worked out at 19.1 and the inhibition is -9.8% (inactive).
As for `O=C(Oc1cccnc1)c1cc2ccccc2oc1=O`, the fraction fluorescence in grains was 21 and the inhibition is -5.6% (inactive).
For the molecule `Fc1cnc(N2CCOCC2)nc1NCc1ccccc1`, the fraction fluorescence in grains came to 12.4 and the inhibition was 35.6% (inactive).
In the case of `O=c1[nH]c(=O)n(Cc2ccco2)c2c1C(C(F)(F)F)(C(F)(F)F)N=C(c1ccco1)N2`, the fraction fluorescence in grains was found to be 27 and the inhibition was 36.4% (inactive).
In the same order, the values of `c1ccc(-c2noc(-c3cccs3)n2)nc1` are 20.2 and -19.7% (inactive).
In the same order, the values of `CC(C)c1ccc(NC(=O)CCN2C(=O)c3ccc([N+](=O)[O-])cc3C2=O)cc1` are 13.6 and 55% (inactive).
`CCCCOC(=O)Cn1c(=O)n(CC(=O)OCCCC)c2cc(C)ccc21`: the fraction fluorescence in grains stood at 19 and the inhibition was -6.9% (inactive).
Take `Cc1cc2cc3c(cc2nc1SCC(=O)Nc1c(C)cccc1C)CCC3`: the fraction fluorescence in grains is 26.1 and the inhibition is 30.7% (inactive).
Take `Cc1ccc(NC(=O)CSCC(=O)N2CCOCC2)cc1`: the fraction fluorescence in grains is 29.1 and the inhibition is -41.8% (inactive).
Turning to `CN(C)/C=C(\C#N)C(=O)c1cccnc1Oc1cccc(F)c1`, the fraction fluorescence in grains was found to be 38.8 and the inhibition is -0.9% (inactive).
For `Cc1ccc(S(=O)(=O)N2CC(=O)Nc3ccccc32)cc1C`, the fraction fluorescence in grains is 33.9 and the inhibition is 11.1% (inactive).
`COc1ccccc1NC(=O)c1ccc2nc(N3C(=O)CCC3=O)sc2c1`: the fraction fluorescence in grains was 16.5 and the inhibition is 20.1% (inactive).
Taken in the same sequence, the figures for `Cc1ccn(C(CC(=O)c2ccc(Br)cc2)C(=O)O)n1` (stereo not given) were 10.2 and 68.3% (inactive).
Regarding `Oc1c(C(c2cccs2)N2CCN(c3ccc(F)cc3)CC2)sc2ncnn12` (stereo not given), the fraction fluorescence in grains was 72.5 and the inhibition was -45.9% (inactive).
In the same order, the values of `COc1ccc(-n2c(SCC(=O)NCc3cccs3)nnc2-c2ccoc2C)cc1` are 22.6 and 33.8% (inactive).
Consider `Cc1cc(OCCN2CCCC2)ccc1C(C)C`, for which the fraction fluorescence in grains was 38.3 and the inhibition is -2.5% (inactive).
Consider `COc1nc(NC2CCCCC2)nc(N2CCCCCC2)n1`, for which the fraction fluorescence in grains was determined as 7.28 and the inhibition was 62.7% (inactive).
Taken in the same sequence, the figures for `O=C(CSc1nnc(-c2ccco2)n1-c1ccccc1)NCCc1ccccc1` were 28.7 and 21.9% (inactive).
Taken in the same sequence, the figures for `Cc1ccccc1NC(=O)c1ccccc1NS(=O)(=O)c1cccc2cccnc12` were 11.2 and 46.2% (inactive).
In the same order, the values of `Cc1nc(-c2ccccc2)sc1-c1nc(-c2ccccc2)ncc1S(=O)(=O)c1ccccc1` are 41.3 and 7.6% (inactive).
With `Cc1cc(C)nc(SCc2ccccc2C#N)n1`, the fraction fluorescence in grains was found to be 35.4 and the inhibition is -3.8% (inactive).
For `COc1cc(/C=C(\C#N)c2nc3c(s2)CC(C)CC3)ccc1O` (stereo not given), the fraction fluorescence in grains is 38.1 and the inhibition was 4% (inactive).
With `Cc1cccc(NC(=O)Cn2cc(C(=O)c3ccco3)c3ccccc32)c1`, the fraction fluorescence in grains came to 68.4 and the inhibition was -81.7% (inactive).
For `Cc1ccc(-n2ccc(=O)c(C(=O)O)n2)cc1`, the fraction fluorescence in grains came to 23.5 and the inhibition was 0.4% (inactive).
In the same order, the values of `Cc1cc(-c2ccccc2)nc(N2CCC(C(=O)NC34CC5CC(CC(C5)C3)C4)CC2)n1` are 31 and 21.6% (inactive).
For `Cc1cccc(N2CCN(C(=O)CN(C)S(=O)(=O)c3ccc4c(c3)CCC(=O)N4)CC2)c1C`, the fraction fluorescence in grains stood at 43.8 and the inhibition was -18.5% (inactive).
Regarding `Cc1ccc(C(=O)N/C(=C/C=C/c2ccccc2)C(=O)NCc2ccco2)cc1`, the fraction fluorescence in grains stood at 45.3 and the inhibition was -47.5% (inactive).
With `O=C(c1ccc(F)cc1)c1c[nH]c(C(=O)NCc2cccnc2)c1`, the fraction fluorescence in grains stood at 38.1 and the inhibition is 1% (inactive).
Taken in the same sequence, the figures for `C=CCNC(=S)NNc1ncnc2sc3c(c12)CC(C)(C)OC3` were 40.7 and -39.2% (inactive).
As for `Cc1ccnc(SCCn2c(N(C)Cc3ccccc3)nc3c2c(=O)n(C)c(=O)n3C)n1`, the fraction fluorescence in grains was 35.6 and the inhibition was -10.6% (inactive).
In the same order, the values of `O=C(NCCCCc1ccccc1)C1CC(c2ccc([N+](=O)[O-])cc2)=NO1` (stereo not given) are 23.6 and 39.3% (inactive).

The inhibition is the change of the read-out against control, counted positive when it falls.
